According to PubChem BioAssay (NCI):
Compounds without any hit were thinned out: in the full panel of roughly 79,000, 15% have a hit. Cut-off read from the data, not from the text of the source: active = growth inhibition above about 70%; inactive = the rest.

Tests used:
[1] = NCI Yeast Anticancer Drug Screen. Data for the rad50 strain (AID 155);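 note: 0% = growth of vehicle-only cultures of the same strain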; conditions: S. cerevisiae rad50 strain growth inhibition; at 50.0 µM; stronger effect = higher value
Method in brief: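 Readout: growth inhibition relative to vehicle-treated cultures. Compound exposure was carried out in a genetically defined yeast strain deficient in DNA damage repair.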

[2] = NCI Yeast Anticancer Drug Screen. Data for the mec2-1 strain (AID 157); conditions: S. cerevisiae mec2-1 strain, at 50.0 µM, stronger effect = higher value
Method in brief: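 Growth inhibition is read against vehicle-treated controls after compound exposure of the mec2-1 yeast strain, which is defective in DNA damage repair or cell cycle control.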

[3] = NCI Yeast Anticancer Drug Screen. Data for the sgs1 mgt1 strain (AID 161);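 note: 0% = growth of cultures given vehicle only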; conditions: S. cerevisiae sgs1 mgt1 strain, at 50.0 µM, stronger effect = higher value
Method in brief: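 Compounds are added to genetically altered yeast, and growth is compared with cultures given vehicle alone to give percent inhibition.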

[4] = NCI Yeast Anticancer Drug Screen. Data for the cln2 rad14 strain (AID 165);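 note: 0% = growth equal to vehicle treated cultures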; conditions: S. cerevisiae cln2 rad14 strain, at 50.0 µM, stronger effect = higher value
Method in brief: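 Growth inhibition, relative to vehicle-treated controls, is the read-out. The test organism is a yeast strain with defined genetic alterations, cln2 rad14.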

[5] = NCI Yeast Anticancer Drug Screen. Data for the bub3 strain (AID 167); conditions: S. cerevisiae bub3 mutant strain, at 50.0 µM, stronger effect = higher value
Method in brief: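 Readout: yeast growth inhibition, expressed relative to vehicle-only wells. The test organism is a mutant strain from a panel with lesions in DNA repair or checkpoint genes.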

[6] = NCI Yeast Anticancer Drug Screen. Data for the mlh1 rad18 strain (AID 175); conditions: S. cerevisiae mlh1 rad18 strain growth inhibition; at 50.0 µM; stronger effect = higher value
Method in brief: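 Cells of a genetically altered yeast strain, deficient in DNA damage repair, were treated with compound. Their growth was then compared with that of vehicle-treated cultures to give inhibition.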

Measured: growth inhibition

CC(C)CCCC(C)C1CCC2C3CCC4=CCCCC4(C)C3CCC12C (stereo not drawn)
inactive: [1] 4.6% | [2] 33% | [3] 27.8% | [4] 33.1% | [5] 2.45% | [6] 50.7%

COc1cccc2c(=O)oc(-c3ccc(C(C)(C)C)cc3)nc12
inactive: [1] 16.4% | [2] 8.8% | [3] 18.4% | [4] 1.3% | [5] 13.4% | [6] 30.9%

COc1cc2ccnc(C#N)c2cc1OCc1ccccc1
inactive: [1] -60.1% | [2] -12.3% | [3] -10.7% | [4] -6.15% | [5] -14.2% | [6] -31.3%

CCCCCCC1CCC(O)CC1 (stereo not drawn)
inactive: [1] 22.6% | [2] 2.95% | [3] -8.05% | [4] -0.15% | [5] 12.3% | [6] 41.1%

COc1ccc2c(c1)CCN1CCCc3ccc(OC)cc3C21 (stereo not drawn)
inactive: [1] 18.9% | [2] 30.3% | [3] 24.6% | [4] 55.1% | [5] 31.4% | [6] 46.7%

COc1ccc(C[n+]2ccccc2C#N)cc1OC
inactive: [1] 4.7% | [2] -13.8% | [3] -10.4% | [4] -15.8% | [5] 4.25% | [6] 3.2%

N=c1c(-c2ccccc2)cc2ccccc2n1O
inactive: [1] 7.6% | [2] 10.3% | [3] -6.95% | [4] -0.1% | [5] -5.35% | [6] -5.25%

CC(C)C1SCC(=O)N1c1nncs1 (stereo not drawn)
inactive: [1] -2.55% | [2] 22.4% | [3] 9.15% | [4] -27.8% | [5] -0.9% | [6] 5%

C=C1C(=O)OC2C1C(=O)C/C(C)=C/CCC1(C)OC21 (stereo not drawn)
inactive: [1] 35.6% | [2] 52% | [3] 63.2% | [4] 34% | [5] 66% | [6] 9.95%

COc1cc(NCCCCCCN(C)C)c2ncccc2c1
inactive: [1] -17.4% | [2] -21.2% | [3] -3.1% | [4] -19.4% | [5] 5.8% | [6] -14.8%

O=C(NCCCl)Nc1ccc2c(c1)CCC2
inactive: [1] 1.55% | [2] 3.3% | [3] 1.55% | [4] -10.8% | [5] 10.8% | [6] 6.7%

O=C1CCCN(Cc2ccccc2)C1
inactive: [1] -4.2% | [2] -25.2% | [3] 0.35% | [4] 1.2% | [5] -0.4% | [6] 9.45%

CCNC(=S)NNC(=O)c1ccc(N=NN(C)C)cc1
inactive: [1] -5.15% | [2] 12.8% | [3] 10.3% | [4] -13.4% | [5] 14.8% | [6] 10.9%

O=CNCCNC=O
inactive: [1] 0.05% | [2] -2.25% | [3] -15% | [4] -12.7% | [5] 0.65% | [6] -1.85%

Cc1cc(NC(=O)N(CCCl)N=O)c(C)cc1NC(=O)c1ccccc1
inactive: [1] 24.5% | [2] -22.5% | [3] 40.5% | [4] -3.4% | [5] -0.5% | [6] 55.2%

CN(C)CCOC(=S)S
inactive: [1] 1.85% | [2] -0.4% | [3] -9.3% | [4] 1.5% | [5] 10.3% | [6] -1%

CCCCN1C(=O)C(=O)N(CCc2ccc(OC)c(OC)c2)C1=O
inactive: [1] 28% | [2] 5.8% | [3] 11.9% | [4] 18.7% | [5] 1.35% | [6] 18.1%

CC(C)c1ccc(/C=C2/CCCCC2=O)cc1
inactive: [1] -2.55% | [2] -15% | [3] -10.5% | [4] -68.8% | [5] -16.4% | [6] -24.9%

Cc1nc(-c2ccccc2)oc1-c1ccccc1
inactive: [1] 8.6% | [2] -1.5% | [3] -1.7% | [4] 6.95% | [5] 0.05% | [6] -4.35%

CCCCCCCCCCCCCCCCCCC1=C(O)C(=O)C=C(OC)C1=O
inactive: [1] 18.2% | [2] -6.5% | [3] -3.05% | [4] -2.4% | [5] 4.4% | [6] 8.75%

Cn1nc(Br)c(=O)n(C)c1=O
inactive: [1] -17.9% | [2] -11.1% | [3] -14.8% | [4] -3.15% | [5] 1.7% | [6] -10.4%

CN1C(C)(C)CC(O)(C(O)(c2ccccc2)c2ccccc2)CC1(C)C
inactive: [1] 10.4% | [2] -9.35% | [3] -14.6% | [4] -14% | [5] -11.2% | [6] 3.7%

c1ccc(-c2nc(-c3nn[nH]n3)c3ccccc3n2)cc1
inactive: [1] -1.2% | [2] 13.7% | [3] 2.85% | [4] -19.6% | [5] 14.5% | [6] 20.8%

CCOC(=O)COc1cc2c(cc1C(CC)c1ccccc1)OCO2 (stereo not drawn)
inactive: [1] -7.85% | [2] -1.45% | [3] -3.25% | [4] 5.95% | [5] 9.45% | [6] 2.9%

O=C(/C(=C/c1ccccc1)N1CCOCC1)c1cccc2ccccc12
inactive: [1] 18.9% | [2] -2.15% | [3] 17.1% | [4] 14.7% | [5] 21.4% | [6] 19.9%

CCCCOC(=O)/C(CC(=O)C=C(C)C)=N\NS(=O)(=O)c1ccc(C)cc1
inactive: [1] 1.75% | [2] -14.1% | [3] -10.5% | [4] 5.3% | [5] -8.5% | [6] -5.75%

O=C(O)CCC1(c2ccccc2)NC(=O)NC1=O (stereo not drawn)
inactive: [1] -39.1% | [2] -2.85% | [3] -18.4% | [4] -37% | [5] -1.1% | [6] -6.75%

CC1OCC2OC(C)OC(C(C3C(=O)CC(C)(C)CC3=O)C3C(=O)CC(C)(C)CC3=O)C2O1 (stereo not drawn)
inactive: [1] 17.4% | [2] 6.3% | [3] 19.2% | [4] -8.3% | [5] 26.2% | [6] 22.8%

CC1(C)CC([NH-])(C(=O)O)CC(C)(C)N1O.CC1(C)CC([NH-])(C(=O)O)CC(C)(C)N1O.[Pt+2]
inactive: [1] -5.65% | [2] -8.75% | [3] -6.5% | [4] -45.6% | [5] -1.05% | [6] -23.8%

CCCC(C)C(=O)O (stereo not drawn)
inactive: [1] 23.1% | [2] -1.95% | [3] 4% | [4] 23.1% | [5] 28.8% | [6] 19.9%

O=C1C2C(C(=O)N1c1ccccc1)C1(c3cccnc3)NC(=O)C2(Cc2cccnc2)c2ccccc21 (stereo not drawn)
inactive: [1] 12.6% | [2] -5.85% | [3] 8.95% | [4] 19.7% | [5] -1.55% | [6] 13.5%

COc1ccc(Cc2cc(O)c(OC)cc2O)cc1
inactive: [1] 5.55% | [2] 17.1% | [3] 38.4% | [4] -22.2% | [5] -3.75% | [6] 26.8%

CN(C)CCn1c(CO)nc2c1c(=O)n(C)c(=O)n2C
inactive: [1] -9.95% | [2] 12.2% | [3] -21.4% | [4] -15.2% | [5] 0.1% | [6] -5.6%

CC(=O)OCC1OC(n2cnc3c(=S)nc[nH]c32)C(OC(C)=O)C1N(C)C(C)=S (stereo not drawn)
inactive: [1] 38.5% | [2] -4% | [3] 37.6% | [4] 9.85% | [5] 1.25% | [6] 12.6%

Nc1nc(N)c2cc(S(=O)(=O)c3ccc(Cl)cc3)ccc2n1
inactive: [1] 21.9% | [2] 36.1% | [3] 12.5% | [4] -12.2% | [5] 17.8% | [6] 28.6%

C/C=C(/C)c1ccccc1
inactive: [1] -5.1% | [2] 1.8% | [3] -1.1% | [4] 10.4% | [5] 4.55% | [6] 24.6%

CN1C(=O)C(Cl)(C#N)C(c2ccccc2)N(C)C1c1ccccc1 (stereo not drawn)
inactive: [1] 5.7% | [2] 8.05% | [3] 18% | [4] -37.9% | [5] 39.4% | [6] 20.1%

Clc1ccc(C(=C(c2ccc(Cl)cc2)c2ccc(Cl)cc2)c2ccc(Cl)cc2)cc1
inactive: [1] -3.85% | [2] 5.4% | [3] 3.5% | [4] -3.35% | [5] 10.4% | [6] -1.45%
